Source: PubChem
Integrin act MD – qHTS for Activators of Integrin-Mediated Alleviation for Muscular Dystrophy. alpha7betagal myoblasts, beta-gal FDG fluorescence, 48 h. Potency, µM (series often up to 38.3 µM), without a hit: top-dose activation, hits mostly activators. 350,000 tested, 0.064% active. AID 624291, 2012;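 further: 100% = response of the positive control SU9516; nearly all actives have a fitted effect of over 60% in size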
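Alpha7betagal+/- myoblasts (passage 13) were plated 16-24 hr, then exposed to compounds (1:260 dilution of DMSO stock) for 48 hours at 37C. After MPER lysis, β-galactosidase reporter activity was read as FDG fluorescence (ex 480/em 540) after 30 minutes.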
ClpP mod – qHTS Assay for Activators of ClpP; purified B. subtilis ClpP, FRET peptide cleavage, 20 min; AID 651965, 2013; 340,000 tested, 1.9% active; Potency, µM (series often up to 57.5 µM), inactives show at the highest dose activity change, negative = active; active means well fitted falling curve with a large enough effect; inconclusive means small, poorly fitted or top-dose-only effect; inactive means no such curve, though single readings can be large or run the other way; further: the source files actives as falling curves though it sought activators and does not explain the sign; nearly all actives have a fitted effect of over 65% in size
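Purified B. subtilis ClpP, 10 microg/mL final in Tris/HCl pH8 with KCl, BSA, glycerol and Tween-20, cleaved an Abz/nitrotyrosine-quenched decapeptide. Fluorescence (ex 320, em 430) was read at 0 and 20 min at room temperature. Delta was normalized to 5.8 microM ADEP and DMSO/no-enzyme controls.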
Eya2 phos inh – qHTS Assay for Inhibitors of the Phosphatase Activity of Eya2; Protein phosphatase EYA2 (Homo sapiens), O00167; recombinant Eya2, OMFP fluorescence dephosphorylation (OMFP is methylfluorescein phosphate); Potency, µM (titrated, usually from 76.9 µM), for the others: at the highest dose activity, negative = inhibition, actives largely listed as inhibitors; 330,000 tested, 0.006% active; further: on the % scale 0 is the no-effect control and ±100 the full control effect
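Eya2 (0.2 uM) preincubated 10 min at ambient with compound, then OMFP substrate added at 50 uM; 10 min reaction in 50 mM HEPES pH 7.5, 50 mM NaCl, 5 uM MgCl2, 0.05% BSA, 1 mM DTT. Fluorescence read at Ex 485/Em 525 nm.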
USP2a block – qHTS Assay for Inhibitors of Ubiquitin-specific Protease USP2a Using CHOP2 as the Reporter; Ubiquitin carboxyl-terminal hydrolase 2 (Homo sapiens), O75604; USP2 core, Ub-CHOP2 coupled fluorogenic reporter, 485/531; Potency, µM (titrated, usually from 38.3 µM), for inactives: at the top dose activity change, negative = inhibition, hits mostly inhibitors; 330,000 tested, 0.01% active; AID 463254, 2010;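 further: plate controls were DMSO wells for no effect and full inhibition by NEM control for full effect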
Target sequence (O75604 whole entry, looked up): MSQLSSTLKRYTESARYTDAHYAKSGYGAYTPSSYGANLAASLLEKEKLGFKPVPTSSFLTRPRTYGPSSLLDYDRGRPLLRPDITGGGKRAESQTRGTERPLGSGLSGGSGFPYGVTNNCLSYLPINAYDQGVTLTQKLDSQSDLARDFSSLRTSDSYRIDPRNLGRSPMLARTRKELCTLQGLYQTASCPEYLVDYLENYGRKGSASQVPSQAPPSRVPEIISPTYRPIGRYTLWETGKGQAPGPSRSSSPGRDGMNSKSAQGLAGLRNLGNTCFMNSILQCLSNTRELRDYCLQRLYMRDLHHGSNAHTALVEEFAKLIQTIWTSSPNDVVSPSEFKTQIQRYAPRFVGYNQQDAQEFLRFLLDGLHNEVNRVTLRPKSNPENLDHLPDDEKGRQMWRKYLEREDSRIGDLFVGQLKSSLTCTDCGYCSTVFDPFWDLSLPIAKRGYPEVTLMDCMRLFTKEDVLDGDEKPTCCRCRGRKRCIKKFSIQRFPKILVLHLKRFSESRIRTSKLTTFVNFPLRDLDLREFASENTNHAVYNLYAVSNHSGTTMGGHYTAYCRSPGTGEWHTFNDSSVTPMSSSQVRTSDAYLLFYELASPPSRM
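Deubiquitinase activity read as fluorescence (485/531 nm) after Ub-CHOP2 cleavage activates the enterokinase reporter on its substrate; USP2 core 10nM, Ub-CHOP2 and substrate 25nM each, 30min compound preincubation then 60min RT; data normalized to NEM, curves fitted.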
Mm-Cpn inhibitor – Inhibitors of TCP-1 ring complex (TRiC) of Methanococcus maripaludis (MmCpn): qHTS; Chaperonin Mm-Cpn (Methanococcus maripaludis); purified Mm-Cpn ATPase, ADP Transcreener TR-FRET; Potency, µM (highest dose often 76.9 µM), without a hit: at the highest dose activity, negative = inhibition, actives largely listed as inhibitors; 330,000 tested, 0.031% active; further: on the % scale 0 is the no-effect control and ±100 the full control effect; nearly all actives have a fitted effect of over 80% in size
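ATP (10 uM final) was added to archaeal chaperonin (25 nM final) after 10 min exposure to test compound at 37°C; after 30 min further incubation, ADP was detected by competitive TR-FRET.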
p53 reactivation – qHTS assay for re-activators of p53 using a Luc reporter; H1299 p53-A138V BP100-luciferase reporter, luminescence, 24 h; Potency, µM (highest dose often 92.2 µM), without a hit: at the highest dose activity change, positive = activation, most hits filed as activators; 320,000 tested, 0.063% active; AID 504706, 2011; further: % of control where 0% means no effect; nearly all actives have a fitted effect of over 45% in size
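p53-null H1299 cells stably carrying temperature-sensitive p53-A138V and a BP100-luciferase reporter were pinned with compounds (4-point, 1:5 series) and held 24 hrs at 37 deg C. Luminescence was read 10 min after detection reagent.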
* marks the source's active call; other numbers are inactive results; ? = inconclusive; . = not tested or not shown; [ ] = dose if it differs, or a comment. Only a selection was taken, and hits are over-represented in it overall. Unless noted, the call rests on the fitted dose curve; in most records, active means well fitted curve in the direction sought with a large enough effect; inconclusive means small, poorly fitted or top-dose-only effect, or another doubt; inactive means no such curve, though single readings can be large; an effect the other way counts as inactive or inconclusive. Potency means the concentration at half of the fitted maximal effect.

SMILES | Integrin act MD | ClpP mod | Eya2 phos inh | USP2a block | Mm-Cpn inhibitor | p53 reactivation
O=c1[nH]c2ccccc2cc1-c1noc(-c2cccnc2)n1 | 15% | 32µM* | 15% | 0% | 1% | 21%
Cc1ccc(S(=O)(=O)NCc2ccccc2)cc1C(=O)N(C)Cc1ccccc1F | 19% | 16µM* | -13% | 0% | 2% | 0%
N#Cc1ccccc1NC(=O)Nc1ccc(Cl)cc1 | -19% | ? | -11% | 3% | -1% | 2%
Cc1nnc(NC(=O)c2oc3ccccc3c2C)s1 | ? | -1% | 0% | 2% | 0% | ?
Nc1c(-c2ccccc2)nc(Cl)nc1-c1ccccc1 | 33% | 32µM* | 1% | 0% | -3% | 20%
CCc1ccc(CNC(=O)Cn2c(-c3cccs3)cc3cc(F)ccc32)cc1 | . | 5% | . | . | . | .
CNCCN(C)c1nc(-c2cccs2)nc2ccccc12 | . | -7% | . | . | . | .
Fc1cccc(F)c1/C=C/c1ccc2ccccc2n1 | -32% | -23% | -11% | -2% | -2% | 22µM*
COc1ccc2c(c1)c(N1CCCC1=O)c(C(=O)Nc1cc(C)c(Cl)cc1OC)n2C | . | -13% | . | . | . | .
O=c1c2oc3ccccc3c2n(Cc2ccccc2F)c(=O)n1Cc1ccc2c(c1)OCO2 | . | 25µM* | . | . | . | .
COc1ccc2c(c1)c1ncn(CCN3CCCCC3)c(=O)c1n2C | -24% | 16µM* | 3% | 1% | -1% | -1%
CCCCNC(=O)OCC(CC)NC(=O)OC(C)C (centres undefined) | -6% | 28µM* | 9% | 2% | -2% | -11%
COC(=O)c1ccccc1NC(=O)c1cc[n+]([O-])cc1 | 4µM* | -1% | 0% | -1% | -3% | -3%
CC(C)Cc1nc(Cl)c(C#N)c2c1CCCC2 | 0% | 2% | -1% | 4% | 3% | -9%
COc1ccc(OCc2nnc(NC(=O)Nc3ccc(F)cc3)s2)cc1 | 18% | 1% | 5% | 1% | -1% | 9%
Cc1ccc2oc(=O)c(S(=O)(=O)c3ccc(F)cc3)cc2c1 | . | 4% | . | . | . | .
CCOC(=O)c1cc(-c2ccccc2)n(CCC(=O)Nc2ccc(C(F)(F)F)cc2)c1C | . | -4% | . | . | . | .
Cn1c(NCCCO)nc2c(c1=O)C1(CCCCC1)Cc1ccccc1-2 | -12% | 28µM* | -9% | -18% | -1% | -13%
Oc1cccc2c(CC(O)c3c[nH]c4ccccc34)ccnc12 (centres undefined) | . | -3% | . | . | . | .
COc1cccc(CNC(=O)COC(=O)c2ccc(S(C)(=O)=O)c([N+](=O)[O-])c2)c1 | . | 2% | . | . | . | .
CCN(CC)c1ccc2c(C)c(CN3CCOCC3)c(=O)oc2c1 | -22% | 28µM* | 16% | -5% | ? | 37%
O=C(COc1ccc(S(=O)(=O)N2CCOCC2)cc1)NCC1CCCO1 (centres undefined) | 18% | -4% | 4% | 0% | -5% | .
Cc1cc(-c2ccccc2)n2nc(N)nc2n1 | 13µM* | 3% | -27% | 0% | ? | -2%
FC(F)(F)c1cc(-c2ccc3c(c2)OCO3)nc(NCc2ccco2)n1 | -25% | 25µM* | 12% | 1% | -2% | 22%
O=C1c2cccnc2C(=O)N1c1nc(-c2ccccc2)cs1 | . | -18% | . | . | . | .
SMILES | Integrin act MD | ClpP mod | Eya2 phos inh | USP2a block | Mm-Cpn inhibitor | p53 reactivation
CCN(CC)c1ccc(/C=C2\C=Cc3ccccc32)cc1 | . | 2% | . | . | . | .
O=C(Nc1ccc(Br)c(Br)c1)C1CCCO1 (centres undefined) | -4% | . | . | . | . | .
COc1ccccc1/C=C/C(=O)OC(C)CN1CCOCC1 (centres undefined) | -22% | 32µM* | 10% | 0% | -1% | -1%
O=c1c2c(nc3c(-c4cccc5ccccc45)c[nH]n13)CCC2 | 7% | 11µM* | -8% | -4% | 1% | 11%
Cc1ccc(-c2nc3ccccc3[nH]2)s1 | -17% | -2% | 15% | -1% | -2% | 0%
CCOc1ccc(N2CC(C(=O)Nc3ncccc3C)CC2=O)cc1 (centres undefined) | 3% | 18µM* | -7% | 1% | -3% | 0%
c1ccc(-n2cnc3cc(NCc4cccs4)ccc32)cc1 | -10%[7.66 µM] | ? | 2% | 0% | 0% | ?
Cc1cc2oc(C(=O)Nc3sc4c(c3C(=O)NCC3CCCO3)CCC4)cc(=O)c2cc1C (centres undefined) | . | -4% | . | . | . | .
CC(C)COc1ccc(C(=O)OC2CC(C)(C)OCC2CN(C)C)cc1 (centres undefined) | -1% | 20µM* | -5% | 3% | -4% | 1%
CCOc1ccc(N2C(=O)C3C(C2=O)C3(c2ccccc2)c2ccccc2)cc1 (centres undefined) | 11% | -3% | 0% | 1% | -4% | -6%
O=C(O)/C=C/C(=O)Nc1ccccc1C(=O)OCC(=O)c1ccc2c(c1)OCCO2 | 17% | . | -5% | -1% | 2% | -6%
Cc1cc(C)n(-c2ccc(C(=O)OCn3nnc4ccccc4c3=O)cc2)n1 | -23% | 3% | 3% | -1% | 2% | -6%
COCCn1c(SCC(=O)Nc2ccc(NC(=O)c3ccco3)c(OC)c2)nc2ccccc2c1=O | 28% | -65% | -17% | 1% | 0% | -9%
COc1ccc2oc(=O)c(C(=O)NCc3cccnc3)cc2c1 | 5% | 28µM* | -3% | 2% | -5% | 2%
CC(C)(C)NC(=O)C12CC3CC(CC(Cl)(C3)C1)C2 | 10% | -2% | 0% | 0% | 1% | 6%
Cc1cc(=O)oc2cc(OCc3nnc(-c4ccccc4Br)o3)ccc12 | -4% | 28µM* | 1%[15.4 µM] | 0% | ? | -1%
CCOc1ccc(-n2nc(CO)c(C(=O)NCc3ccc(Cl)cc3)n2)cc1 | . | 7.1µM* | . | . | . | .
COc1ccc(CCNc2oc(-c3ccco3)nc2C#N)cc1 | -18% | 28µM* | 1% | 4% | 0% | 4%
COc1ccc(-c2cc(C(=O)OCC(=O)N(C)C)c3ccccc3n2)cc1 | 4% | ? | 8% | 4% | 1% | -2%
COc1cc2nc(N3CCCCC3)nc(NC3CC3)c2cc1OC | . | 4% | . | . | . | .
O=c1[nH]c2cc3c(cc2cc1CN(Cc1ccc2c(c1)OCO2)Cc1nnnn1CC1CCCO1)OCO3 (centres undefined) | 19% | 16µM* | 13% | 3% | -16% | -6%
Cc1occc1-c1nnc(SCC(=O)c2cc3ccccc3oc2=O)o1 | -14% | 28µM* | -23%[15.4 µM] | 1% | -10% | 20%
COc1ccc(-c2cc(OC(=O)c3cccc(Cl)c3)c3c(C)oc(C)c3c(=O)c2)cc1 | . | -2% | . | . | . | .
